In PubChem BioAssay AID1445 (SRMLSC, 2008):
In all, about 220,000 compounds went through this assay and about 910 (0.41%) were called active. The entries come from a sample that favours actives as a whole. Results with a measured potency or affinity are listed apart. A number with no mark means an inactive call.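 Rule for the calls: active = primary inhibition above the hit cutoff, then over 50% inhibition at one or more dose response concentrations (cut at about 23% in these data, passing the limit was not always enough); inconclusive = conflicting primary data, or primary hits not chosen for dose response; inactive = low primary inhibition, or under 50% at every dose.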

The compounds below were run against Aminopeptidase N (Plasmodium falciparum (isolate 3D7)) (UniProt O96935) (assay: P. falciparum M1AAP inhibitors, biochemical, fluorogenic H-Leu-NHMec substrate, 1536-well (AID 1445;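 note: plate controls were DMSO full reaction for no effect and no enzyme background for full effect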)). Conditions: recombinant M1AAP, H-Leu-NHMec fluorogenic kinetic assay; at 30 µM, active compounds read high unless noted.
Sequence of Aminopeptidase N (Plasmodium falciparum (isolate 3D7)) (O96935 whole entry, looked up): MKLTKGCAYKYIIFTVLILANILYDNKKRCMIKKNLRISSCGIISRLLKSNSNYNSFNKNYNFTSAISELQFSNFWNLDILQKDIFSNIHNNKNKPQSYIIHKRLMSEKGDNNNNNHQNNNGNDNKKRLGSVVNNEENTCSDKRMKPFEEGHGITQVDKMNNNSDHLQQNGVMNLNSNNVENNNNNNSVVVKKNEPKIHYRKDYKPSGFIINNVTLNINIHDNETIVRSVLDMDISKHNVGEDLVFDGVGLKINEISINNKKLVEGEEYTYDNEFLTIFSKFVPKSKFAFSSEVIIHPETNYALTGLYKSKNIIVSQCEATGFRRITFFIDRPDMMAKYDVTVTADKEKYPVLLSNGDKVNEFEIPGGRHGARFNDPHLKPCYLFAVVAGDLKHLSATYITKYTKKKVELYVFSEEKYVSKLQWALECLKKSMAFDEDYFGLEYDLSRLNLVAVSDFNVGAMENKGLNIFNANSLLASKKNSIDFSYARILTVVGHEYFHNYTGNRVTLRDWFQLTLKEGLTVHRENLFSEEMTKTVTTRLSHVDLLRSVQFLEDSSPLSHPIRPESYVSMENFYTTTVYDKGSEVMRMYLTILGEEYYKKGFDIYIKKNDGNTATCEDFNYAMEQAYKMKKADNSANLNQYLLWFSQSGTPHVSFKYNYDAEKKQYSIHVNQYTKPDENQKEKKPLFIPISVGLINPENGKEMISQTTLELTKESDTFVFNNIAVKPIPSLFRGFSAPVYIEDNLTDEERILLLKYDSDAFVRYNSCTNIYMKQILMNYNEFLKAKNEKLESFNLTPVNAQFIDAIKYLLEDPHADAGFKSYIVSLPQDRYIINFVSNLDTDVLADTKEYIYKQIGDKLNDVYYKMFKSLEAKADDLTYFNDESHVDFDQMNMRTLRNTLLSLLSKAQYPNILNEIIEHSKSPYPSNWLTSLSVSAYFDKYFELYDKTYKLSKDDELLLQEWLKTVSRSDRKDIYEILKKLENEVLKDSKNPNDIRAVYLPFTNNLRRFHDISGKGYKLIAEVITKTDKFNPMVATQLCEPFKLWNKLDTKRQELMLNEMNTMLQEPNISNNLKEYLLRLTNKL
With COc1ccc(C2CCCN2C(=S)Nc2ccccc2C)cc1OC (centres undefined) the inhibition was -1.92%.
With O=C(O)CSc1cc(C(=O)c2cc(F)ccc2O)cn2c(=O)c3c(-c4ccccc4)csc3nc12 the inhibition was 21.3%.
Work on COc1cc(CNc2ccc(O)cc2)cc(Br)c1OCc1ccccc1F yielded an inhibition of 7.46%.
With O=C(Nc1ccc2c(c1)OCCO2)C1CCN(S(=O)(=O)c2ccc3c(c2)OCCO3)CC1 the inhibition was 9.64%.
Compound CC(=O)c1cccc(-n2nnnc2SCC(=O)Nc2cccc(NC(=O)c3ccco3)c2)c1 has an inhibition of 8.36%.
With CCCS(=O)(=O)N1CCC(C(=O)c2cccc(C(F)(F)F)c2)CC1 the inhibition was 23.4% (active).
Compound NNC(=O)C1CC1c1ccccc1 (centres undefined) has an inhibition of -1.25%.
O=C1/C(=C/c2cccs2)SC(=S)N1c1ccccc1 was tested, and the inhibition was 5.36%.
In the case of Cc1ccc(CSc2ncccc2C(=O)O)cc1, the inhibition is reported as 1.82%.
Work on CCn1c(CNC(=O)c2cccs2)nnc1SCC(=O)Nc1ccc(Cl)cc1 yielded an inhibition of 4.83%.
For N=C1/C(=C\c2ccc(-c3cccc(Cl)c3)o2)C(=O)N=C2SC=C(c3ccccc3)N12, the inhibition was 15.9%.
Work on O=C(N/N=C\c1ccc[nH]1)C1COc2ccccc2O1 (centres undefined) yielded an inhibition of 9.36%.
Cc1nc(SCC(=O)O)c2oc3ccccc3c2n1 was tested, and the inhibition was 3.31%.
O=C(O)c1ccc(-c2ccc(/C=C3\NC(=O)N(Cc4ccc(Cl)cc4)C3=O)o2)cc1 gave an inhibition of 6.4%.
CC(=O)Oc1cc2oc(=O)c3c(c2cc1Cl)CCC3 showed an inhibition of 38.1%.
Compound CS(=O)(=O)NN1C(=O)c2ccccc2NC12CCCC2 has an inhibition of 6.27%.
With COC(=O)c1ccc(OC(=O)CCN2c3ccccc3Sc3ccccc32)cc1 the inhibition was -4.42%.
For CCN(CC)S(=O)(=O)c1ccc(NC(=O)CC(NC(C)=O)c2ccccc2)cc1 (centres undefined), the inhibition was -1.24%.
In the case of CC(=O)N1CCN(Cc2nc3cc(NC(=O)c4cccc(Br)c4)ccc3n2C)CC1, the inhibition is reported as 4.84%.
Compound Nc1nnc(CSc2ccc(Cl)cc2)s1 has an inhibition of -0.69%.
In the case of O=C(Cn1cncn1)N/N=C/c1ccncc1, the inhibition is reported as -2.16%.
COc1ccc(NC(=O)c2ccc3c(SCC(=O)O)c4c(nc3c2)CCCC4)cc1Cl gave an inhibition of 6.4%.
With O=C(N/N=C/c1ccccc1C(=O)O)c1ccccc1Br the inhibition was -4.66%.
O=C1NCCCc2nonc21 gave an inhibition of 0.35%.
C#CCN1C(=O)S/C(=C/c2cc(C)n(CC)c2C)C1=O gave an inhibition of 9.33%.
Cc1ccc(CNC(=O)CCNS(=O)(=O)c2ccc(C)cc2)cc1 showed an inhibition of 9.63%.
O=C(Nc1nnc(SCc2ccccc2)s1)c1cccs1 was tested, and the inhibition was -2.48%.
For CCOc1ccc(NC(=NCc2ccc3c(c2)OCO3)SC2CC(=O)N(c3ccc(C(=O)O)cc3)C2=O)cc1 (centres undefined), the inhibition was 1.35%.
O=C(O)Cn1cc(/C=N/NC(=O)c2cc3cc(Br)ccc3o2)c2ccccc21 was tested, and the inhibition was 18.5%.
With NC(=O)N/N=C/c1cc(Br)ccc1OC(=O)c1ccccc1 the inhibition was 6.38%.
With CC(=C\c1ccccc1)/C=C1/SC(=S)N(C(C(=O)O)C(C)C)C1=O (centres undefined) the inhibition was 8.4%.
NC(=S)Nc1nc2ccccc2[nH]c1=O was tested, and the inhibition was 23.5% (active).
COc1cc(O)c(C(CCN2CCCC(C)C2)c2ccc(N(C)C)cc2)c(OC)c1 (centres undefined) gave an inhibition of 12.5%.
In the case of COC1=C(Nc2ccccc2OC)C(=O)c2ccccc2C1=O, the inhibition is reported as 7.8%.
In the case of CC(CCc1ccco1)NC(=O)Cn1ncc2c1-c1ccccc1OC2 (centres undefined), the inhibition is reported as 12.1%.
O=C(Nc1ccc(O)cc1)c1ccc2c(c1)C(=O)N(Cc1ccco1)C2=O was tested, and the inhibition was 3.19%.
O=C(NCc1cccs1)C1CCN(S(=O)(=O)N2CCCC2)CC1 showed an inhibition of 4.08%.
CCN1C(=O)[C@H]2[C@H]3[C@H](O)[C@H](O)C/C(=N\O[C@H](C)c4cn([C@H](CO)Cc5ccccc5)nn4)[C@@H]3CC[C@H]2C1=O was tested, and the inhibition was -7.3%.
Work on C=CCNC(=O)c1ccc([N+](=O)[O-])c(Cl)c1 yielded an inhibition of 1.78%.
For CCCCCCC(=O)N(O)C1CC(=O)N(Cc2ccccc2)C1=O (centres undefined), the inhibition was 37.9% (active).
Work on Cc1cc(C(=O)N2CCC(C)CC2)on1 yielded an inhibition of 9.58%.
With O=C(COc1ccccc1[N+](=O)[O-])Nc1ccc(Br)cc1 the inhibition was -3.79%.
With O=C(O)CSc1nc(-c2cccs2)cc(C(F)(F)F)n1 the inhibition was -2.67%.
O=C(NCCc1ccccc1)c1nc2c(nnn2Cc2ccccc2Cl)c(=O)[nH]1 showed an inhibition of -9.83%.
Compound O=P(Cc1cc(Br)cc(Br)c1OCCO)(c1ccccc1)c1ccccc1 has an inhibition of 5.71%.
For CCOc1cc(/C=C2/SC(=O)N(CC(=O)N3CCc4ccccc4C3)C2=O)ccc1OCC(=O)O, the inhibition was 12.8%.
CCOc1ccccc1NC(=S)NCCCn1ccnc1 showed an inhibition of -1.93%.
With Cc1ccc(NC(=O)CCc2c(C)nc3ncnn3c2C)cc1 the inhibition was 0.77%.
With O=C(NNC(=O)c1ccccc1Br)c1ccccc1Cl the inhibition was 5.77%.
Compound Cc1nc2ccccc2c2oc(C(=O)NC3CC3)cc12 has an inhibition of 1.86%.
CC(=O)Nc1ccc(/C(C)=N/NC(=O)c2ccc(F)cc2)cc1 gave an inhibition of 7.12%.
Compound Cc1ccc(C(=O)Oc2cc(N)n(S(=O)(=O)c3ccc(C)cc3)n2)cc1 has an inhibition of -3.58%.
In the case of O=C(CCc1ccccc1)N/N=C/c1cc(Br)ccc1O, the inhibition is reported as 16.7%.
C=CCN(CC=C)S(=O)(=O)c1ccc(NC(=S)NC(=O)/C=C/c2ccccc2)cc1 showed an inhibition of 9.4%.
Work on COc1ccc2[nH]c(=O)c(NC(N)=S)nc2c1 yielded an inhibition of 16.1%.
In the case of CC(=O)NNC(=S)NCCc1ccccc1, the inhibition is reported as 6.55%.
For Cc1ccc(NS(=O)(=O)c2ccc(NS(=O)(=O)c3cccs3)cc2)cc1, the inhibition was -3.61%.
CC(=O)N1C(=O)/C(=C2\SC(=S)N(c3c(C)n(C)n(-c4ccccc4)c3=O)C2=O)c2ccccc21 showed an inhibition of 9.72%.
N#Cc1c(N2C(=O)Nc3ccccc3N2O)sc2c1CCCCCC2 showed an inhibition of 11.8%.
